Most compounds without a hit are left out; they make up all but 10% or so of the library.
HP1b chromo inh: HP1-beta chromodomain-methylated histone interaction inhibition | P83916 | AlphaScreen HP1-beta / biotin-H3K9me3 peptide binding | Potency, µM (top dose mostly 114 µM), inactives show at the highest dose activity change, negative = inhibition, usual class: inhibitors | 390,000 compounds, 0.56% hits; further: potency means the concentration at half of the fitted maximal effect; nearly all actives have a fitted effect of over 70% in size
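AlphaScreen: HP1-beta (50 nM) preformed 30 min with biotin-H3(1-18)K9me3 peptide (50 nM) in PBS pH 7.4, 0.01% Tween-20. Compound added for 30 min at RT, then streptavidin donor/nickel chelate acceptor beads (10 ug/mL) for 30 min.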
G9a inh: inhibitors of human histone lysine methyltransferase G9a; AID 504332; Potency, µM (titrated, usually from 102 µM), without a hit: at the top dose activity, negative = inhibition, hits mostly inhibitors; 350,000 compounds, 8.8% hits; G9a H3K9 monomethylation, AlphaScreen, 2 h; Q96KQ7; further: potency means the concentration at half of the fitted maximal effect; on the % scale 0 is the no-effect control and ±100 the full control effect; nearly all actives have a fitted effect of over 75% in size
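Signal arises when biotinylated H3K9 peptide, once monomethylated, bridges streptavidin donor and antibody-captured acceptor beads. Enzyme at 20 nM was preincubated 15 min with test compounds; peptide 500 nM and SAM 20 uM then reacted for 2 h.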
BAZ2B block: blocks human BAZ2B; Potency, µM (top dose mostly 114 µM), inactives show at the top dose activity change, negative = inhibition, most hits filed as inhibitors; AlphaScreen BAZ2B-H3K14Ac peptide displacement; 360,000 compounds, 4.4% hits; further: potency means the concentration at half of the fitted maximal effect; on the % scale 0 is the no-effect control and ±100 the full control effect; nearly all actives have a fitted effect of over 60% in size
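Complex of BAZ2B and biotin-H3K14Ac (50 nM apiece) forms over 30 min at RT, then faces library compounds up to 110 uM for another 30 min; AlphaScreen beads added, 20 min dark incubation, luminescence read.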
Six1-Eya2 blk: Six1/Eya2 interaction inhibition; AlphaScreen GST-Six1/His-Eya2 binding, biochemical; hits give low values; Q15475+O00167; 360,000 compounds, 0.56% hits; AID 651725; activity change, % (concentration not given with the values); in the data active means activity change below about -65%; inconclusive means mostly about -30% to -63%; further: on the % scale 0 is the no-effect control and ±100 the full control effect
Target sequence (O00167 whole entry, looked up): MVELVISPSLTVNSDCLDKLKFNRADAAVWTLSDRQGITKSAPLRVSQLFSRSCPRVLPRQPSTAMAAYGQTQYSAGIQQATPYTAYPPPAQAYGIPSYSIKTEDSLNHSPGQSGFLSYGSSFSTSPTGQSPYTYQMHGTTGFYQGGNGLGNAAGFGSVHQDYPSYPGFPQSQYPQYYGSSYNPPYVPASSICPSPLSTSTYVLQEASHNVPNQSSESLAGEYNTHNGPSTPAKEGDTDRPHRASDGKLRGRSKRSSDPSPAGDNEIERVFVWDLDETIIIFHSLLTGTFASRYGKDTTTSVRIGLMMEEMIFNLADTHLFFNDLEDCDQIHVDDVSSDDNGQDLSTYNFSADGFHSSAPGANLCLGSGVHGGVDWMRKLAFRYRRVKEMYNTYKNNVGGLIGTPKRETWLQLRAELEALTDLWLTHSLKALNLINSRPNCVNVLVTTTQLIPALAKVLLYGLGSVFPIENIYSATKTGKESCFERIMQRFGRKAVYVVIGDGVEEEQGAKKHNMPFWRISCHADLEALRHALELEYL
Target sequence (Q15475 whole entry, looked up): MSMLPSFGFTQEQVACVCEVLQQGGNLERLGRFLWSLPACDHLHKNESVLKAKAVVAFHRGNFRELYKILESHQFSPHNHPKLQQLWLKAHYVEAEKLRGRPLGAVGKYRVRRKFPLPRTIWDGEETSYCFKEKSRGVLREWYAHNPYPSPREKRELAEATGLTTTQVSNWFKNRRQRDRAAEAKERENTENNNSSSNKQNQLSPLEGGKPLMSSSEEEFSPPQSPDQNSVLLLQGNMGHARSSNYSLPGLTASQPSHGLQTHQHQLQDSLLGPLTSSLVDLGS
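Compounds are tested against tagged Six1 and Eya2 proteins bridged by glutathione donor and nickel acceptor beads; after a one-hour incubation at 37 °C without light, AlphaScreen emission is recorded.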
CtBP-E1A blk: inhibitors of CtBP/E1A interaction; activity change, % (test concentration not listed); 340,000 compounds, 0.49% hits; AID 651724; AlphaScreen GST-E1A/His-CtBP binding, 1536-well; hits give low values; in the data active means activity change below about -65%; inconclusive means mostly about -30% to -63%; further: on the % scale 0 is the no-effect control and ±100 the full control effect
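In 5 uL wells, 23 nL compound meets equimolar GST-E1A and His-CtBP (5X stock 125 nM each) for 2 h, 37 °C. Beads (5X, 50 ug/mL) then 1 h, 37 °C, dark.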
JMJD2A Tudor inh: JMJD2A Tudor domain (human) inhibition; AID 504339; AlphaScreen JMJD2A-Tudor / H3K4me3 peptide binding; 390,000 compounds, 4.4% hits; Potency, µM (doses to about 114 µM), for inactives: at the highest dose activity change, negative = inhibition, actives largely listed as inhibitors; further: potency means the concentration at half of the fitted maximal effect; on the % scale 0 is the no-effect control and ±100 the full control effect; nearly all actives have a fitted effect of over 50% in size
* marks the source's active call; other numbers are inactive results; ? = inconclusive; . = not tested or not shown; ! = a repeat was not active; [ ] = dose if it differs, or a comment. Unless noted, the call rests on the fitted dose curve; in most records, active means well fitted inhibition curve with a large enough effect; inconclusive means small, poorly fitted or top-dose-only effect; inactive means no such curve, though single readings can be large or run the other way.

SMILES	HP1b chromo inh	G9a inh	BAZ2B block	Six1-Eya2 blk	CtBP-E1A blk	JMJD2A Tudor inh
Nc1nc2ccc(Cl)cc2c2nc(-c3ccco3)nn12	.	2.5µM*!	-4%	.	.	.
CCC(C)C(=O)OC1C[C@@]2(C)C(c3ccoc3)OC(=O)CC23OC2(C)OC34C(OC(=O)C(C)C)[C@]3(O)C(OC(=O)C5(C)OC5C)[C@]5(C)CC3(O)[C@](C)(C5CC(=O)OC)C14O2 (some centres not stated)	.	-45%[2.33 µM]	.	.	.	.
CCCN(CCC)[C@@H]1CCc2c(F)ccc(O)c2C1	.	50µM*	.	.	.	.
CCC1CN2CCc3cc(OC)c(OC)cc3C2CC1CC1NCCc2cc(OC)c(OC)cc21 (configuration not stated)	.	-36%[2.33 µM]	.	.	.	.
COc1ccc(/C=C/C(=O)NC(=S)N2C[C@H]3C[C@H](C2)c2cccc(=O)n2C3)cc1	21%	?	-1%	10	6	-17%
CCOc1ccc(NC(=O)C2CCCN2C(=O)Oc2ccccc2)cc1 (configuration not stated)	36%[57 µM]	-9%	-22%	12	2	?
COc1ccccc1NC(=O)c1cc[n+](C)cc1	16%	35µM*	?	2	.	-4%
CC(C)n1c(/C=C/[C@H](O)C[C@H](O)CC(=O)O)c(-c2ccc(F)cc2)c2ccccc21	.	?	-3%	-10	.	-25%
CC(C)(C)NCC(O)c1cc(Cl)c(N)c(C(F)(F)F)c1 (configuration not stated)	.	-45%[12.7 µM]	.	.	.	.
c1csc(CN2CC[C@@]3(CCCNC3)C2)n1	.	5%[12.7 µM]	.	.	.	.
O=C1NC(=O)N(c2ccc(Cl)cc2)C(=O)/C1=C\c1ccc(Sc2nc3ccccc3[nH]2)o1	40µM*	3.2µM*	28µM*	?	-27	10µM*
Cn1c(O)c(/C=N/Nc2ccccc2)c(=O)n(C)c1=O	18%	4µM*	-23%	3	-7	?
COc1ccc(/C=C/C(=O)c2c(O)n(CCC3=CCCCC3)c(=O)[nH]c2=O)cc1	31%	13%[59 µM]	0%	2	-1	-32%
O=C(C1c2ccccc2C(=O)N2CCc3ccccc3C12)N1CCC2(CC1)OCCO2 (configuration not stated)	23%	-30%	-27%	2	-2	-11%
O=C1NC(=O)C(=Cc2ccco2)C(=O)N1	-34%[57 µM]	.	.	-14	10	45µM*
S=c1[nH]nc(-c2ccco2)n1/N=C/c1cccs1	-9%	1.3µM*	-33%	0	13	40µM*
O=C(Oc1ccccc1)N1CCC2(CCN(Cc3nccs3)CC2)CC1	.	-6%[12.7 µM]	.	.	.	.
COc1cc(/C=C/[N+](=O)[O-])ccc1OC(=O)c1cccnc1	16%	3.5µM*	-32%	-4	.	-23%
O=C(O)c1cccc2c1NC(C(=O)O)C1CC(Sc3ccccc3[N+](=O)[O-])C(Cl)C21 (configuration not stated)	-93%	10µM*	6.3µM*	?	5	14µM*
CC(C)n1cnc2c(C(=O)N[C@H]3CN4CCC3CC4)cc(Cl)cc21	.	28%[59 µM]	.	.	.	.
C[C@@H]1O[C@H](C[N+](C)(C)C)CS1	.	2µM*	.	.	.	.
O=S1(=O)N(Cc2ccccc2Cl)CCCN1Cc1ccccc1Cl	95%	109%[59 µM]	76%	.	.	84%
CCCN1CCO[C@@H]2c3cc(O)ccc3OC[C@H]21	76%	18µM*!	-3%	24	0	-9%
NC(=O)c1ccc(OCCC(O)N2CC=C(c3ccc(F)cc3)CC2)cc1 (configuration not stated)	30%	2%[59 µM]	9%	5	-25	-20%
CCCCC1C(=O)NC(=S)NC1=O	.	4.5µM*	-26%	.	.	.
SMILES	HP1b chromo inh	G9a inh	BAZ2B block	Six1-Eya2 blk	CtBP-E1A blk	JMJD2A Tudor inh
S=c1nc(-c2ccccc2)n(-c2ccccc2)[nH]1	-9%	2.8µM*	-14%	5	4	3.5µM*
COc1cccc(CNCCc2cccc(F)c2)c1OC	?	-9%[0.501 µM]	79µM*	3	.	28µM*
CCOC(=O)c1ccc2c(c1)N(CC)C(=O)c1ccccc1S2	24%	45µM*	-7%	9	.	-3%
CC1CN(C(=O)c2ccc(S(=O)(=O)Nc3ccccc3F)cc2)CC(C)O1 (configuration not stated)	46%	-5%	-2%	-1	7	-8%
Cc1ccc(NC(=O)C2CCN(C(=O)c3cnn(-c4ccccc4)c3-n3cccc3)CC2)cc1Cl	-5%	-1%[59 µM]	-16%	.	.	?
Cc1nnc(N2CCC(C(=O)NCc3ccc(N(C)C)cc3)CC2)c2nn(-c3ccccc3)c(C)c12	-9%	-44%[59 µM]	?	.	.	?
Cc1ccc(C(=O)c2cn(CC(=O)Nc3ccc(C(C)C)cc3)c3nc(C)ccc3c2=O)cc1	-2%	-7%[59 µM]	4%[57.1 µM]	.	.	?
CCOC(=O)c1ccc(N2C(=O)c3n[nH]c(-c4cccs4)c3C2c2ccc(Cl)cc2Cl)cc1 (configuration not stated)	15%	-43%[59 µM]	.	.	.	?
COCc1[nH]nc2c1C(c1ccccc1F)C(C#N)=C(N)O2 (configuration not stated)	31%	-10%	18%	12	-3	-9%
CCC(=NCCN1CCOCC1)c1c(O)n(C2CCCCC2)c(=O)[nH]c1=O	38%	35µM*	-5%	-6	-9	2%
c1ccc2sc(C3(N4CCCC4)CCCCC3)cc2c1	.	-4%[59 µM]	.	.	.	.
O=C1NC(=S)NC(=O)C1=Cc1ccc2c(c1)CCN2CCCCl	?	10µM*	25µM*	-29	.	7.9µM*
CCOC(=O)C(=O)NC1CCSC1=O (configuration not stated)	3%	50µM*	11%	1	-1	-5%
CCOC(=O)c1c(C)[nH]c(C)c1S(=O)(=O)NCC(=O)N1CCN(c2cc(Cl)ccc2C)CC1	5%	?	?	.	.	?
CCOc1ccc(-c2nc3cc(NC(=O)COc4cccc(C)c4)ccc3o2)cc1	11%	?	-15%	.	.	-36%
CN(C)C(Cc1ccc(Cl)cc1)C(=O)c1ccccc1 (configuration not stated)	12%	45µM*	-6%	2	7	-15%
CCOC(=O)C1CCN(/C=C2/C(=O)NC(=S)N(c3ccccc3F)C2=O)CC1	13%	.	-10%	-2	.	1%
C/C(=N\NC(=O)c1ccccc1)c1c(O)n(Cc2ccccc2)c(=O)[nH]c1=O	31%	-25%	-9%	-10	-2	-9%
CCOP(=S)(OCC)Oc1cc(C)oc(=O)c1Cl	-9%	8.9µM*	56µM*	-10	5	20µM*
